Measurements: ChEMBL document CHEMBL5606460, “ASAP - DENV-2 NS2B-NS3 protease fluorescence single point” (2024)
The whole screen tested about 2,000 compounds, of which about 110 (5.5%) showed an effect of 50% or more. The sample holds strong results, similar compounds and a random draw of the others, so the mix is not that of the screen.

Target: Genome polyprotein (dengue virus type 2) (UniProt P29990)
[1] = Thailand/16681/1984, Concentration 25.0 uM, Number of replicates 1.0

`OB1CCc2c(cccc2N2CC[C@@H](O)C2)O1` was tested, and the inhibition (Thailand/16681/1984, Concentration 49.5 uM, Number of replicates 2.0, Standard deviation 2.1653827241885084 %) was -1.07%, the inhibition (Thailand/16681/1984, Concentration 99.01 uM, Number of replicates 2.0, Standard deviation 1.9510885480745654 %) was -0.363% and the inhibition (Thailand/16681/1984, Concentration 198.0 uM, Number of replicates 2.0, Standard deviation 2.0113725552722737 %) was 1.02%.

With `Cc1nnccc1Cn1cc(C2CCNCC2)c(C)n1` the inhibition (Thailand/16681/1984, Concentration 49.5 uM, Number of replicates 2.0, Standard deviation 1.059758229221688 %) was -5.29%, the inhibition (Thailand/16681/1984, Concentration 99.01 uM, Number of replicates 2.0, Standard deviation 7.779121042682183 %) was 2.01% and the inhibition (Thailand/16681/1984, Concentration 198.0 uM, Number of replicates 2.0, Standard deviation 1.1444678313445817 %) was -3.21%.

For `Cc1cc(CO)c2cccc(C[C@H](NC(=O)[C@@H](N)c3ccsc3)C(=O)O)c2n1`, the inhibition (Thailand/16681/1984, Concentration 49.95 uM, Number of replicates 2.0, Standard deviation 1.7977802295531586 %) was 8.31% and the inhibition (Thailand/16681/1984, Concentration 99.9 uM, Number of replicates 2.0, Standard deviation 1.1856845832025373 %) was 20.1%.

`Cc1cc(CO)c2cccc(Cc3ccccc3NC(=O)c3ccno3)c2n1` showed an inhibition (Thailand/16681/1984, Concentration 49.95 uM, Number of replicates 2.0, Standard deviation 3.752588616330447 %) of 3.29% and an inhibition (Thailand/16681/1984, Concentration 99.9 uM, Number of replicates 2.0, Standard deviation 1.45880155634974 %) of 6.29%.

`Cc1cccc(C)c1OC[C@H](C)NC(=O)C1CCN(c2ccc(C=O)cc2)CC1` showed an inhibition [1] of 6.86%.

With `CN(c1ccc(Cl)cc1C(N)=O)S(=O)(=O)c1ccc(Oc2ccccc2Cl)cc1` the inhibition (Thailand/16681/1984, Concentration 49.5 uM, Number of replicates 2.0, Standard deviation 0.11551161483271621 %) was 1.15%, the inhibition (Thailand/16681/1984, Concentration 99.01 uM, Number of replicates 2.0, Standard deviation 0.4161514072882 %) was 3.78% and the inhibition (Thailand/16681/1984, Concentration 198.0 uM, Number of replicates 2.0, Standard deviation 1.5666270190069185 %) was 5.59%.

`CCCN(C)C(=O)c1cc(Cl)ccc1NS(=O)(=O)c1ccc(Oc2ccccc2Cl)cc1` showed an inhibition (Thailand/16681/1984, Concentration 49.5 uM, Number of replicates 2.0, Standard deviation 0.9470295707961462 %) of 75.9%, an inhibition (Thailand/16681/1984, Concentration 99.01 uM, Number of replicates 2.0, Standard deviation 0.4835625940830703 %) of 88.8% and an inhibition (Thailand/16681/1984, Concentration 198.0 uM, Number of replicates 2.0, Standard deviation 0.2692812727579233 %) of 93.4%.

`CNC(=O)c1cc(Cl)ccc1N(C)S(=O)(=O)c1ccc(Oc2ccccc2Cl)cc1` gave an inhibition (Thailand/16681/1984, Concentration 49.5 uM, Number of replicates 2.0, Standard deviation 1.1912141654334696 %) of -2.39%, an inhibition (Thailand/16681/1984, Concentration 99.01 uM, Number of replicates 2.0, Standard deviation 1.3706697565683075 %) of -0.121% and an inhibition (Thailand/16681/1984, Concentration 198.0 uM, Number of replicates 2.0, Standard deviation 0.031456216092408736 %) of 3.32%.

Work on `CN(CCS(N)(=O)=O)C(=O)c1cc(Cl)ccc1NS(=O)(=O)c1ccc(Oc2ccccc2Cl)cc1` yielded an inhibition (Thailand/16681/1984, Concentration 49.5 uM, Number of replicates 2.0, Standard deviation 3.051075775612508 %) of 8.12%, an inhibition (Thailand/16681/1984, Concentration 99.01 uM, Number of replicates 2.0, Standard deviation 2.2523140974306535 %) of 55.8% and an inhibition (Thailand/16681/1984, Concentration 198.0 uM, Number of replicates 2.0, Standard deviation 0.05978513602530914 %) of 97.7%.

`COCCCN(Cc1ccccc1)C(=O)C1CCN(c2ccc(C=O)cc2)CC1` was tested, and the inhibition [1] was 16.7%.

With `O=Cc1ccc(N2CCC(C(=O)Nc3cccc(OC(F)(F)F)c3)CC2)cc1` the inhibition [1] was 12.8%.

For `O=Cc1ccc(N2CCC(C(=O)N3CCN(c4ncc(C(F)(F)F)cc4Cl)CC3)CC2)cc1`, the inhibition [1] was -1.15%.

In the case of `CSCC(=O)Nc1ccc(Cl)c2cccnc12`, the inhibition (Thailand/16681/1984, Concentration 49.95 uM, Number of replicates 2.0, Standard deviation 4.284996583998793 %) is reported as -8.76% and the inhibition (Thailand/16681/1984, Concentration 99.9 uM, Number of replicates 2.0, Standard deviation 5.022059659232943 %) is reported as -8.17%.

For `Cc1c(C(=O)NCc2ccc(Cl)cc2OCCO)ccc(O)c1NC(=O)c1ccncc1F`, the inhibition (Thailand/16681/1984, Concentration 49.5 uM, Number of replicates 2.0, Standard deviation 1.9465984757153059 %) was -3.14%, the inhibition (Thailand/16681/1984, Concentration 99.01 uM, Number of replicates 2.0, Standard deviation 1.7394020396248402 %) was -2.65% and the inhibition (Thailand/16681/1984, Concentration 198.0 uM, Number of replicates 2.0, Standard deviation 1.2400320592735166 %) was 0.351%.

With `O=Cc1ccc(N2CCC(C(=O)Nc3ncc(F)cc3Br)CC2)cc1` the inhibition [1] was 10.9%.

Compound `O=Cc1ccc(N2CCC(C(=O)Nc3cccc(C(F)(F)F)n3)CC2)cc1` has an inhibition [1] of 13.5%.

Compound `O=Cc1ccc(N2CCC(C(=O)Nc3cccc(Br)n3)CC2)cc1` has an inhibition [1] of 92.6%.

`O=Cc1ccc(N2CCC(C(=O)Nc3cccc4ccc(O)cc34)CC2)cc1` showed an inhibition [1] of 35.2%.

For `Cc1nc(NC(=O)C2CCN(c3ccc(C=O)cc3)CC2)ccc1Br`, the inhibition [1] was 12.1%.

For `O=Cc1ccc(N2CCC(C(=O)Nc3ccc(Br)cc3O)CC2)cc1`, the inhibition [1] was 31.4%.

`O=Cc1ccc(N2CCC(C(=O)Nc3ncc(Br)cc3O)CC2)cc1` gave an inhibition [1] of 52.8%.

`Cc1ccc2cccc(NC(=O)C3CCN(c4ccc(C=O)cc4)CC3)c2n1` showed an inhibition [1] of 50.9%.

For `Cc1c(Br)cccc1NC(=O)C1CCN(c2ccc(C=O)cc2)CC1`, the inhibition [1] was 13%.

`COC(=O)c1cccc(C(=O)Nc2ccncc2C)c1` showed an inhibition (Thailand/16681/1984, Concentration 49.5 uM, Number of replicates 2.0, Standard deviation 0.22567664905073445 %) of -4.08%, an inhibition (Thailand/16681/1984, Concentration 99.01 uM, Number of replicates 2.0, Standard deviation 0.2045809712592737 %) of -3.74% and an inhibition (Thailand/16681/1984, Concentration 198.0 uM, Number of replicates 2.0, Standard deviation 1.3054913833669988 %) of -2.98%.

`C[C@@H](c1ccccc1)N(CC1CC1)C(=O)C1CCN(c2ccc(C=O)cc2)CC1` showed an inhibition [1] of 13.8%.

`O=C(c1csc([C@H]2CCCNC2)n1)N1CC[C@H](c2cccnc2)C1` was tested, and the inhibition (Thailand/16681/1984, Concentration 49.5 uM, Number of replicates 2.0, Standard deviation 1.7251582592894925 %) was -0.499%, the inhibition (Thailand/16681/1984, Concentration 99.01 uM, Number of replicates 2.0, Standard deviation 2.248532513594862 %) was 1.01% and the inhibition (Thailand/16681/1984, Concentration 198.0 uM, Number of replicates 2.0, Standard deviation 1.6393165928155962 %) was 2.41%.

`NS(=O)(=O)c1cccc(CN2CC[C@H](c3c[nH]c4ccccc34)C2)c1` showed an inhibition (Thailand/16681/1984, Concentration 49.5 uM, Number of replicates 2.0, Standard deviation 1.1633260593891446 %) of -1.78%, an inhibition (Thailand/16681/1984, Concentration 99.01 uM, Number of replicates 2.0, Standard deviation 1.588607527736017 %) of 0.04% and an inhibition (Thailand/16681/1984, Concentration 198.0 uM, Number of replicates 2.0, Standard deviation 1.7864683947344713 %) of 2.15%.

`Cc1cc(CO)c2cccc(CC(=O)Nc3cccc(C(N)=O)c3)c2n1` gave an inhibition (Thailand/16681/1984, Concentration 49.95 uM, Number of replicates 2.0, Standard deviation 0.3351031861891448 %) of 71.5% and an inhibition (Thailand/16681/1984, Concentration 99.9 uM, Number of replicates 2.0, Standard deviation 0.3101738310571331 %) of 94.2%.

`Cc1cc(CO)c2cccc(Cc3cccc(C(=O)Nc4nonc4C(N)=O)c3)c2n1` showed an inhibition (Thailand/16681/1984, Concentration 49.95 uM, Number of replicates 2.0, Standard deviation 1.9942580477177279 %) of 23.4% and an inhibition (Thailand/16681/1984, Concentration 99.9 uM, Number of replicates 2.0, Standard deviation 1.5142007227316114 %) of 73%.
